Assay outcomes as filed in PubChem.
The sample as a whole holds a higher share of hits than the screen did.
TbREL1 primary: TbREL1 inhibition, primary screen; TbREL1 RNA ligation, FRET fluorescence; inhibition, % at 9.66 µM; 89,000 compounds, 0.49% hits;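 active = inhibition above the mean inhibition across all screened compounds plus 3 SD, cut at about 11% in these data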
Target sequence (P86926 whole entry, looked up): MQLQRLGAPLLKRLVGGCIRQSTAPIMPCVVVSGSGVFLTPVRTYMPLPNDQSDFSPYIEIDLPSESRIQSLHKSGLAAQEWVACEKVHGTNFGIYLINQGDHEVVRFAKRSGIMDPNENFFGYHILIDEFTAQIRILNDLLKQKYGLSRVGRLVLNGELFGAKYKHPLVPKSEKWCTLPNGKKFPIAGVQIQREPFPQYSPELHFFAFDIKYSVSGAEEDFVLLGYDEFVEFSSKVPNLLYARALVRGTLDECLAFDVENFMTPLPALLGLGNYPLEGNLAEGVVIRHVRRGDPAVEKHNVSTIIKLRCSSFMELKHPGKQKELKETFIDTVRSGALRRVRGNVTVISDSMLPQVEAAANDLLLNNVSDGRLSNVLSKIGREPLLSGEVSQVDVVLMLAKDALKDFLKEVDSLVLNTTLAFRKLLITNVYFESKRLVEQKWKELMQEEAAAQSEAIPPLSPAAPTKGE
TbREL1 conf: TbREL1 inhibition, confirmation; shares compounds with TbREL1 primary; TbREL1 RNA ligation, FRET fluorescence; inhibition, % at 9.66 µM; 390 compounds, 37% hits; AID 1117282;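 active = mean inhibition across replicates above a set limit taken from the earlier primary screen, cut at about 11% in these data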
Of the large screens only hits and unclear results are named; the others gave an inactive call (follow-up assays come after a bar, where shown).

Cc1nc(SCC(=O)NCC2CCCO2)nc(C)c1C (configuration not stated)	none
O=C(/C=C/c1cccnc1)c1ccc([N+](=O)[O-])cc1	TbREL1 primary 11 | TbREL1 conf inactive
O=S(=O)(c1ccc(Cl)cc1)N1CCN(Cc2ccc(O)c3ncccc23)CC1	none
CC(=O)NC(Cc1cccc(C)c1)C(=O)NC1CCN(c2ncccc2[N+](=O)[O-])CC1 (configuration not stated)	none
CN(CCc1ccccn1)C1CCCN(S(=O)(=O)c2ccc(F)c(Cl)c2)C1 (configuration not stated)	none
O=C1c2ccccc2S(=O)(=O)N1CC1CC(c2ccccc2Cl)=NO1 (configuration not stated)	none
Cc1ccc(C(=O)NN2C(=O)c3ccc(S(=O)(=O)c4ccc(C(=O)O)cc4)cc3C2=O)cc1	none
CN1CCN(C2CCN(Cc3ccc(O)c4ncccc34)CC2)CC1	TbREL1 primary 17 | TbREL1 conf inactive
COc1ccc(OC)c(-c2nnc(SCC(=O)N3CCOCC3)o2)c1	none
CCOc1ccc(S(=O)(=O)NCc2cccnc2)cc1NC(=O)c1ccccc1F	none
CN1CCN(C2=Cc3cc(Cl)ccc3Sc3cc(F)ccc32)CC1	none
CCC(=O)NC(c1cccs1)c1ccc2cccnc2c1O (configuration not stated)	none
O=c1cnnc(SCCc2ccccc2)[nH]1	none
Cc1cc(SCC(=O)c2ccccc2)n2ncc(-c3ccccc3)c2n1	none
CCc1nc(SCC(=O)NNC(=O)C2CCCCC2)c2ccccc2n1	none
Cn1cccc1CC(=O)NN=C/C=C\c1ccco1	TbREL1 primary 67 | TbREL1 conf inactive
Cc1oc2c(c1C(=O)c1ccccc1)C(=O)C(=O)c1ccccc1-2	TbREL1 primary 29 | TbREL1 conf 66
Cc1ccc(C)c(S(=O)(=O)N2CCN(C(=O)c3cccn3C)CC2)c1	none
C(C#CCCCCCCCCC[n+]1ccccc1)#CCCCCCCCCC[n+]1ccccc1	TbREL1 primary 11 | TbREL1 conf 24
O=C(Nc1ccc(F)cc1)OCc1cn(Cc2ccccc2)nn1	none
Cc1cc(-c2ccc(C(C)C)c(S(=O)(=O)Nc3cc(C)on3)c2)on1	none
C=CC[C@@H](Cc1ccc(F)cc1)C(=O)OC[C@@H]1CCCN1C(=O)[C@H](CC=C)CC(=O)N[C@H](CO)Cc1ccccc1	TbREL1 primary 23
COc1ccc(C[C@H]2CN3C(=NC[C@@H]3Cc3ccc(O)cc3)N2CCNC(=O)c2ccc(C)c(Br)c2)cc1	none
CC1CCN(S(=O)(=O)c2ccc3[nH]c(=O)cc(C(=O)O)c3c2)CC1	none
Cc1ccc(-n2c(SCC(=O)N/N=C/C=C\c3ccco3)nnc2-c2ccccc2)cc1	none
CCOC(=O)C1CCCN(c2c(NCCCN(CC)c3cccc(C)c3)c(=O)c2=O)C1 (configuration not stated)	none
C#CCOCCOCCOCCNc1nc(N2CCN(C(=O)[C@H](CCCN=C(N)N)n3cc(C(N)[C@@H](C)CC)nn3)CC2)nc(N2CCN(C(=O)[C@H](CCC(=O)O)n3cc([C@@H](N)CCCCN)nn3)CC2)n1 (some centres not stated)	none
CC1(c2ccco2)NC(=O)NC1=O (configuration not stated)	none
CCc1cccc(CC)c1NC(=O)CN1CCN(c2ccccc2)CC1	none
O=[N+]([O-])c1ccccc1S(=O)(=O)N1CCN(C2CCCC2)CC1	TbREL1 primary 11 | TbREL1 conf inactive
COc1ccc(C(=O)c2c(C(F)(F)F)oc3c2C(=O)c2ccccc2C3=O)cc1OC	none
COc1cc(C(=O)/C=C/c2cccnc2)c([N+](=O)[O-])cc1OC	none
CC(NC(=O)c1ccccc1O)c1ccccc1 (configuration not stated)	none
Cc1ccc(N(CC(=O)NCc2ccc(F)cc2)C(=O)CCC(=O)Nc2ccccn2)cc1C	none
Oc1ccc(-c2cn3c(n2)SCC3)cc1	none
[S-]c1nnc(-c2ccc(Br)cc2)n1-c1ccccc1.[Zn+2]	TbREL1 primary 23 | TbREL1 conf 17
CC(C)NC(=O)CCCn1cc([N+](=O)[O-])cn1	none
NC(=O)c1ccc(NC(=O)COc2ccc(-n3cnnn3)cc2)cc1	none
O=C(CCC(=O)NC1CCCCCC1)Nc1nnc(C(F)(F)F)s1	none
CCOc1ccc(-n2c(SCC(=O)Nc3cc4oc5ccccc5c4cc3OC)nnc2-c2cccc(Cl)c2)cc1	none
CC(C)C(C)(C#N)NC(=O)CN1C(=O)NC2(CCCc3ccccc32)C1=O (configuration not stated)	none
S=C(Nc1ccc(Br)cc1)Nc1ccc2c(c1)OCCO2	none
COc1ccc(S(=O)(=O)Cc2ccc(C(=O)N3CCN(c4ccccc4F)CC3)o2)cc1	none
CCc1ccc(NC(=O)C[n+]2cc(-c3ccc(C)cc3)n3c2CCC3)cc1	TbREL1 primary 13 | TbREL1 conf 14
O=C(COC(=O)c1cccc(Br)c1)Nc1cccc(S(=O)(=O)N2CCCCC2)c1	none
O=C(O)c1ccc(CSc2nnc(-c3ccncc3)n2-c2ccc(Br)cc2)cc1	none
C/C=C/c1ccc(OCCCNC)c(OC)c1	none
Cn1c(=O)n(C/C=C/c2ccccc2)c(=O)c2c1nc1n2CCCN1Cc1ccccc1	none
Cc1ccc(C(C(=O)NC2CCCCC2)N(C(=O)Cc2c[nH]c3ccccc23)c2ccccc2C)o1 (configuration not stated)	none
C[C@H](CO)N1C[C@H](C)[C@@H](CN(C)C(=O)Nc2ccccc2)Oc2ccc(NC(=O)c3ccncc3)cc2C1=O	none
Cn1cccc1CC(=O)NN=Cc1cccc(F)c1	none
Oc1ccc(-c2cn3c(n2)SCC3)cc1O	TbREL1 primary 17 | TbREL1 conf 41
CCCCn1c(=O)n(C)c(=O)c2c(C(F)(F)F)cc(-c3ccncc3)nc21	none
Cc1ccc(OCCOCCN2CCN(C)CC2)c(C(C)(C)C)c1	none
Cc1ccc2c(=O)n3c(nc2c1)C(Cc1ccccc1)NC(=O)c1ccc(Cl)cc1-3 (configuration not stated)	none
COc1ccc(C(=O)Nc2nnc(S(=O)(=O)N3CCOCC3)s2)cc1	none
Cc1ccc(-c2nn(-c3ccccc3)cc2/C=C/C(=O)O)o1	TbREL1 primary 11 | TbREL1 conf inactive
CSc1cccc(NC(=O)C2C3C=CC4(O3)C2C(=O)N(CCCN2CCOCC2)C4C(=O)NC2CCCCC2)c1 (configuration not stated)	none
CC(C)(C)c1ccc(C(=O)Nc2ccc(Cl)cc2)cc1	none
Cc1ccc(CCNC(=O)C2CCCN(c3nc4ccccc4o3)C2)cc1 (configuration not stated)	none
NCC(=O)NCC(=O)OCc1ccccc1	none
C#CCOCCOCCOCCNc1nc(N2CCN(C(=O)[C@H]([C@@H](C)CC)n3cc([C@@H](N)CC(C)C)nn3)CC2)nc(N2CCN(C(=O)[C@H](Cc3ccc(O)cc3)n3cc([C@@H](N)CC(C)C)nn3)CC2)n1	none
O=C(Nc1ccncc1)C1CCCN(S(=O)(=O)c2cccc3cccnc23)C1 (configuration not stated)	none
Cc1ccc(S(=O)(=O)N2CCOCC2)cc1NC(=O)COc1cccc(-n2cnnn2)c1	none
CCOc1ccc(C(=O)O)cc1OC	none
COc1ccccc1N1CCN(C2CCCN(C(=O)c3cc(C(C)C)on3)C2)CC1 (configuration not stated)	none
